Source: PubChem BioAssay (NCI)
About 83,000 compounds went through this panel and 20% of them were active in at least one assay; those are over-represented in the sample as a whole.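 For each line, cells grew in 96-well plates with the test compound present at a single concentration for 48 hours.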 Calls of active or inactive are those of the source. The calls were made as follows: active = growth percent below 10; inactive = the rest.

Experiments:
Assay in all cases: NCI-60 one-dose screen, 48 h (100 = growth as untreated, 0 = no growth, -100 = all killed)
Conditions in all cases: 10 µM unless noted
[1] = test system: SR leukemia
[2] = test system: RPMI-8226 leukemia
[3] = test system: OVCAR-8 ovarian
[4] = test system: OVCAR-5 ovarian
[5] = test system: OVCAR-4 ovarian
[6] = test system: SK-OV-3 ovarian
[7] = test system: IGROV1 ovarian
[8] = test system: OVCAR-3 ovarian
[9] = test system: HS 578T breast
[10] = test system: NCI/ADR-RES ovarian
[11] = test system: T-47D breast
[12] = test system: BT-549 breast
[13] = test system: MDA-MB-435 melanoma
[14] = test system: SW-620 colon
[15] = test system: MCF7 breast
[16] = test system: HCT-116 colon
[17] = test system: HCC-2998 colon
[18] = test system: KM12 colon

Measured: growth

COc1cc(OC)cc(C(=O)Nc2cnc(Nc3ccc(N4CCOCC4)nc3)nc2Oc2ccc(C(F)(F)F)cc2)c1
inactive: [1] 73% | [2] 86.2% | [3] 39.7% | [4] 92.9% | [6] 111% | [7] 77.4% | [8] 62.8% | [9] 30.4% | [10] 60.1% | [11] 69.9% | [12] 77.5% | [13] 74.9% | [14] 71.2% | [15] 59.1% | [16] 16.1% | [17] 99.9% | [18] 88%
active: [5] 8.78%

CN1C(=O)N(C)C2C1NN=c1s/c(=C\c3ccccc3F)c(=O)n12 (stereo unspecified)
active: [8] -3.72% | [9] 7.57% | [10] -13.1% | [13] -40.2% | [17] 5.08%
inactive: [1] 18.2% | [2] 20.7% | [3] 10.1% | [4] 25.6% | [5] 49% | [6] 33.8% | [7] 20.8% | [11] 52.6% | [12] 18.9% | [14] 18.8% | [15] 18.6% | [16] 14% | [18] 17.4%

CC1=C([Se]CC(OC(=O)[C@@H](CO)NC(=O)OC(C)(C)C)C(=O)NCCCCCC(=O)OCc2ccccc2)C(=O)c2ccccc2C1=O (stereo partly specified)
active: [1] -4.61% | [2] -28.9% | [3] -82.4% | [4] -70.5% | [5] -98.1% | [6] -60.1% | [7] -93.9% | [8] -82.1% | [9] 2.05% | [10] -76.6% | [11] -94.3% | [12] -98.6% | [13] -83.3% | [14] -42% | [15] -44.7% | [16] -88.9% | [17] -92.5% | [18] -52.7%

COC(=O)c1ccc(-n2cc(CCCOS(=O)(=O)c3ccc(F)cc3)nn2)cc1
inactive: [1] 87.4% | [2] 97.3% | [3] 96.2% | [4] 98.6% | [5] 94.4% | [6] 102% | [7] 102% | [8] 107% | [9] 93.6% | [10] 106% | [11] 97.9% | [12] 101% | [13] 97.3% | [14] 100% | [15] 92.1% | [16] 99.6% | [17] 110% | [18] 100%

COc1cc(CNC(=O)CCCC/C=C/C(C)C)ccc1OCc1cn(-c2ccc(C(F)(F)F)cc2)nn1
active: [16] 2.97%
inactive: [1] 70.4% | [2] 53.4% | [3] 41.1% | [4] 96.6% | [5] 98.6% | [6] 91.3% | [7] 58.7% | [8] 107% | [9] 80.4% | [10] 48.2% | [11] 70.2% | [12] 84.5% | [13] 107% | [14] 41.3% | [15] 75.2% | [17] 94.8% | [18] 81.2%

O=C(Nc1ncc(Cc2cc(C(F)(F)F)ccc2Cl)s1)C(=S)N1CCOCC1
inactive: [1] 92.1% | [2] 81.9% | [3] 95.2% | [4] 94.7% | [5] 84.5% | [6] 92% | [7] 84.3% | [8] 105% | [9] 92.6% | [10] 91.3% | [11] 73.9% | [12] 99% | [13] 85.9% | [14] 93.2% | [15] 82% | [16] 81.8% | [17] 101% | [18] 97.7%

NS(=O)(=O)Oc1cccc(-c2nc3sccn3c2-c2ccccc2)c1
inactive: [1] 19.8% | [2] 44.1% | [3] 66.8% | [4] 95.2% | [5] 74.9% | [6] 76.7% | [7] 54.4% | [8] 39.1% | [9] 47% | [10] 48.1% | [11] 36.2% | [12] 54% | [14] 35.5% | [15] 26.1% | [16] 23.5% | [17] 87.4% | [18] 48.4%
active: [13] 3.29%

CN1CCN(Cc2ccc(NC(=O)c3cncc(C#Cc4c(N)ncc5ccccc45)c3)cc2C(F)(F)F)CC1
inactive: [12] 14.6%
active: [1] -42.6% | [2] -38% | [3] -62.3% | [4] -22.2% | [5] -55.1% | [6] 8.37% | [7] -62% | [8] -78.4% | [9] -31.5% | [10] -24.5% | [11] -64.5% | [13] -90.3% | [14] -71.3% | [15] -70.8% | [16] -96.5% | [17] -60.7% | [18] -65.2%

O=C1Nc2ccccc2/C1=C/c1cccn1CCCCCCn1c2ccccc2c(=O)c2ccccc21
inactive: [1] 80.8% | [2] 25.3% | [3] 47.5% | [4] 82.2% | [5] 53.8% | [6] 87.2% | [7] 88% | [8] 64.9% | [9] 96.3% | [10] 71.8% | [12] 63.5% | [13] 96.7% | [14] 102% | [16] 70.4% | [17] 42.8% | [18] 12.8%
active: [11] -3% | [15] 1.03%

COc1cccc(NC(=O)c2sc3nc(C)c(C(=O)c4ccccc4)cc3c2N)c1
inactive: [1] 45.4% | [2] 94.5% | [3] 98.8% | [4] 97.5% | [5] 87.9% | [6] 41% | [7] 91.7% | [8] 92.9% | [9] 72.9% | [10] 98.1% | [11] 88.6% | [12] 91.8% | [13] 29.9% | [14] 91.4% | [15] 69.5% | [16] 95.9% | [17] 109% | [18] 88%

COc1ccc(N2C(=O)/C(=C/C(Cl)=C/c3ccc([N+](=O)[O-])cc3)SC2=S)cc1
active: [1] -6.82% | [2] -9.98% | [3] 6.6% | [7] -52.7% | [8] -57.6% | [10] 8.97% | [11] -14.9% | [12] -4.68% | [13] -14.4% | [14] -13.7% | [16] -60.4% | [17] -20.2% | [18] -61.5%
inactive: [4] 10% | [5] 10.4% | [6] 40.8% | [9] 26.3% | [15] 10.4%

CN1CCN(CCCNC(=O)c2c3c(n4ccccc24)C(=O)c2ncccc2C3=O)CC1
active: [1] -8.6% | [3] -9.12% | [5] -100% | [7] -24.6% | [8] -10.7% | [11] -4.38% | [13] -81.1% | [14] -5.63% | [15] -43.8% | [16] -16.4% | [17] -32.2%
inactive: [2] 29.4% | [4] 39.4% | [6] 28.6% | [9] 61.2% | [10] 40.9% | [12] 54.8% | [18] 11.3%

O=C(/C=C/c1ccco1)Nc1ncc(Cc2ccc(F)cc2)s1
active: [8] -8.58% | [10] 0.377% | [13] -17.6% | [17] 7.46%
inactive: [1] 16.1% | [2] 32.4% | [3] 22.2% | [4] 32.5% | [5] 63.9% | [6] 39.3% | [7] 27.2% | [9] 11.3% | [11] 49.3% | [12] 24.2% | [14] 25.4% | [15] 15.8% | [16] 19.5% | [18] 16.1%

C/C=C(/C)C(=O)O[C@@H]1CC(C)(C)CC2C34OC(=O)[C@@]21CC[C@@]3(C)[C@]1(C)CCC2C(C)(C)C(=O)CC[C@]2(C)C1C[C@@H]4O (stereo partly specified)
inactive: [1] 28.5% | [2] 26.2% | [3] 68.6% | [4] 95.3% | [5] 67.1% | [6] 87.8% | [7] 72.6% | [8] 73.7% | [9] 78.3% | [10] 77% | [11] 46.8% | [12] 43.3% | [13] 70.9% | [14] 38.8% | [15] 66.7% | [16] 29.5% | [17] 73.1% | [18] 51.5%

Cc1nn(-c2ccccc2)c(Oc2ccccc2)c1/C=N/NC(=O)Cn1c(=O)sc2ccccc21
inactive: [1] 38.2% | [2] 33.8% | [3] 48.8% | [4] 81.5% | [5] 44.1% | [6] 61% | [7] 54.4% | [8] 61.6% | [9] 67.6% | [10] 44.4% | [11] 14.7% | [12] 25.6% | [13] 54.3% | [14] 72% | [15] 25.4% | [16] 38.1% | [17] 72.2% | [18] 56%

NCCNc1ccc([N+](=O)[O-])cc1
inactive: [1] 100% | [2] 93% | [3] 113% | [4] 115% | [5] 112% | [6] 109% | [7] 111% | [8] 134% | [9] 106% | [10] 116% | [11] 106% | [12] 103% | [13] 113% | [14] 112% | [15] 101% | [16] 98.8% | [17] 115% | [18] 115%

CSc1nc(N)c2c(n1)NC(c1ccccc1)C1CCc3ccccc3C1=N2 (stereo unspecified)
active: [1] 8.22%
inactive: [2] 36.6% | [3] 42.1% | [4] 121% | [5] 41.6% | [6] 85.8% | [7] 40.4% | [8] 43.9% | [9] 62% | [10] 35.8% | [11] 33.5% | [12] 73.9% | [13] 55.9% | [14] 67.7% | [15] 57.1% | [16] 32.3% | [17] 88.8% | [18] 48.3%
